Experimental data from PubChem BioAssay (NCATS).
Records with an inconclusive call do not appear. Active and inactive are the calls of the source. The call rests on the fitted dose curve; in most records, active means well fitted inhibition curve with a large enough effect; inconclusive means small, poorly fitted or top-dose-only effect; inactive means flat fitted curve, though single readings scatter.

Tests used:
Assay in all cases: qHTS profiling for inhibitors of Plasmodium falciparum proliferation (AID 504749); further: nearly all actives have a fitted effect of over 60% in size
Conditions in all cases: P. falciparum in erythrocytes, SYBR Green DNA, 72 h; series mostly up to 12.8 µM
3D7 = test system: 3D7
Outline: (§1)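 P. falciparum-infected erythrocytes (0.3% parasitemia, 2.5% hematocrit final) were exposed to compounds for 72 h at 37 C in 5% CO2, then lysed with SYBR Green buffer overnight at room temperature; parasite DNA fluorescence was normalized to artemisinin and DMSO controls.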

AS120 = test system: AS120
Outline: as §1

ATS95 = test system: ATS95
Outline: as §1

CP185 = test system: CP185
Outline: as §1

CP191 = test system: CP191
Outline: as §1

CP192 = test system: CP192
Outline: as §1

CP217 = test system: CP217
Outline: as §1

CP247 = test system: CP247
Outline: as §1

CP252 = test system: CP252
Outline: as §1

CP256 = test system: CP256
Outline: as §1

CP262 = test system: CP262
Outline: as §1

CP266 = test system: CP266
Outline: as §1

CP291 = test system: CP291
Outline: as §1

CP305 = test system: CP305
Outline: as §1

CP315 = test system: CP315
Outline: as §1

CP325 = test system: CP325
Outline: as §1

CP329 = test system: CP329
Outline: as §1

HB3 = test system: HB3
Outline: as §1

N140 = test system: N140
Outline: as §1

TAB113 = test system: TAB113
Outline: as §1

Measured: Potency

CCc1c(C)[nH]c2c1C(=O)[C@H](CN1CCOCC1)CC2
inactive: all assays above

CS(=O)(=O)c1ccc([C@H](O)[C@H](CO)NC(=O)C(Cl)Cl)cc1
inactive: 3D7 | AS120 | ATS95 | CP191 | CP192 | CP217 | CP247 | CP266 | HB3 | N140 | TAB113

C[C@H](Oc1ccccc1)C(=O)N[C@@H]1C(=O)N2[C@@H]1SC(C)(C)[C@@H]2C(=O)O
inactive: all assays above

C#C[C@]1(O)CC[C@@H]2[C@H]3CCC4=CCCC[C@@H]4[C@@H]3CC[C@@]21C
inactive: all assays above
